According to PubChem BioAssay AID588397 (National Center for Advancing Translational Sciences (NCATS), 2011):
Among all 1,300 compounds or so, about 1,000 (77%) were called active. Roughly 7% stayed inconclusive and do not appear here. The call rests on the fitted dose curve; in most records, active means well fitted inhibition curve with a large enough effect; inconclusive means small, poorly fitted or top-dose-only effect; inactive means no such curve, though single readings can be large or run the other way. So high a share suggests a set chosen from earlier hits. This is one part of the list.
On the % scale 0 is the no-effect control and ±100 the full control effect; potency means the concentration at half of the fitted maximal effect.

Test: qHTS of small molecules that selectively kill Giardia lamblia: Hit Validation.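 Further: viability measured as ATP content by luminescence so killing lowers signal; trophozoites exposed to compounds for 48 h anaerobically at 37 °C; nearly all actives have a fitted effect of over 65% in size.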
Conditions: Giardia lamblia trophozoite viability, dose-response; series mostly up to 38.3 µM; activity change, negative = killing: at the top concentration
In short: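 Killing of trophozoites was scored by loss of ATP luminescence after a 48 hrs anaerobic exposure to compounds at 37 deg C, using 100 cells per well.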
In the case of `O=[N+]([O-])c1nn(-c2ccc3c(c2)OCCO3)n(O)c1=Nc1ccc(Cl)cc1`, the Potency is reported as 1.3 µM (active). In the case of `Cc1ccc(S(=O)(=O)N2[C@@H](c3ccc(F)cc3)C(C(=O)O)=CC[C@H]2c2ccc3c(c2)OCO3)cc1`, the “activity change, negative = killing” value is reported as -45.2% (inactive). In the case of `CCc1ccccc1NC(=O)CC(NCc1ccccc1)C(=O)O` (stereo not drawn), the “activity change, negative = killing” value is reported as -10.3% (inactive). With `O=[N+]([O-])c1nn(-c2ccc3c(c2)OCCO3)n(O)c1=NC1CCN(Cc2ccccc2)CC1` the Potency was 0.46 µM (active). With `O=C(Nc1ccc2oc(-c3ccccc3F)nc2c1)c1ccc([N+](=O)[O-])o1` the Potency was 0.818 µM (active). For `NCCCn1c(C(=O)c2cc(Cl)c(N)c(Cl)c2)c2ccc(C(F)(F)F)cc2[n+]1[O-]`, the Potency was 1.45 µM (active). For `Cc1ccc(S(=O)(=O)N2[C@@H](c3ccc(F)cc3)C(C(=O)O)=CC[C@H]2c2ccc(Cl)cc2)cc1`, the “activity change, negative = killing” value was -46% (inactive). For `c1ccc(-c2cn3nc(-c4ccccc4)sc3n2)cc1`, the Potency was 0.918 µM (active). For `CCOCCOc1nc2c(c(=O)n(C)c(=O)n2C)n1Cc1ccc(C)cc1`, the “activity change, negative = killing” value was -13.5% (inactive). In the case of `Cc1ccc(CN=c2c([N+](=O)[O-])nn(-c3ccc(Cl)cc3)n2O)cc1`, the Potency is reported as 7.29 µM (active). With `O=C(Cc1ccccc1)Nc1nnc(-c2cccs2)s1` the Potency was 1.45 µM (active). With `COC(=O)c1ccc(Nc2ccc3nonc3c2[N+](=O)[O-])cc1` the Potency was 2.05 µM (active). With `Cc1onc(-c2ccccc2)c1C(=O)N/N=C/c1ccc([N+](=O)[O-])c(O)c1` the Potency was 3.26 µM (active). In the case of `Cc1cc(C)cc(Oc2ccc(NC(=O)C3CC=CCC3C(=O)O)cc2)c1` (stereo not drawn), the Potency is reported as 1.3 µM (active). For `CCN(C(=O)N(CC)c1ccccc1)c1ccccc1`, the “activity change, negative = killing” value was -33.4% (inactive). With `Cc1nc2ccccc2n1/N=C/c1ccc([N+](=O)[O-])s1` the Potency was 1.63 µM (active). With `N/C(=N\c1nc2ccccc2o1)NC(=O)C(Cc1ccccc1)N1C(=O)c2ccccc2C1=O` (stereo not drawn) the Potency was 1.83 µM (active). With `CCOC(=O)N1CCN(C(=O)c2cc(-c3ccc(OCC)cc3)nc3ccccc23)CC1` the Potency was 2.9 µM (active). In the case of `Cc1cc2[nH]c3c(c[n+](C)c4ccccc34)c2cc1C`, the Potency is reported as 1.16 µM (active). In the case of `CCOC(=O)C1CCN(c2ccc([N+](=O)[O-])c(C(C)=O)c2)CC1`, the Potency is reported as 2.31 µM (active). For `Nc1nc2ccccc2n1/N=C/c1ccc([N+](=O)[O-])s1`, the Potency was 0.41 µM (active). In the case of `Cc1c(Cl)cccc1N=c1c([N+](=O)[O-])nn(-c2ccccc2)n1O`, the Potency is reported as 0.516 µM (active). For `COc1ccc(CN2C(=O)C(CC(C)C)Nc3ncnc(N4CCCCC4)c32)cc1` (stereo not drawn), the “activity change, negative = killing” value was 3.69% (inactive). With `Cc1ccc(OCC(=O)N/N=C/c2ccc([N+](=O)[O-])o2)cc1` the Potency was 0.729 µM (active). For `O=C(COc1cccnc1[N+](=O)[O-])Nc1ccc(Cl)cc1F`, the Potency was 1.83 µM (active). For `O=Nc1c2ccc[nH]c-2c2ccc([N+](=O)[O-])cc12`, the Potency was 1.03 µM (active). In the case of `CC(=O)O[C@@H]1[C@@H](OC(C)=O)[C@H](n2ccc3cc([N+](=O)[O-])ccc32)OC[C@@H]1OC(C)=O`, the Potency is reported as 0.259 µM (active). In the case of `CS/C(Nc1cc(Cl)ccc1Cl)=C(/C#N)C(=O)c1ccco1`, the Potency is reported as 5.79 µM (active). In the case of `CCc1cccc(N=c2c([N+](=O)[O-])nn(-c3ccc4c(c3)OCCO4)n2O)c1`, the Potency is reported as 0.818 µM (active). For `O=C(N/N=C/c1ccc([N+](=O)[O-])o1)c1cn(-c2ccccc2)nc1-c1ccc(F)cc1`, the Potency was 0.516 µM (active). For `Nc1ccc(-c2cnc(-c3ccc(N)cc3)nc2)cc1`, the Potency was 4.1 µM (active). For `CCCCC(CC)C(=O)Nc1ncc([N+](=O)[O-])s1` (stereo not drawn), the Potency was 0.23 µM (active). With `O=C(Nc1cccc(NC(=O)c2ccccc2Cl)c1)c1ccc([N+](=O)[O-])o1` the Potency was 0.41 µM (active). With `c1ccc(-c2nc(-c3cnc4ccccc4n3)cs2)cc1` the Potency was 5.79 µM (active). With `CC12CN3CC(C)(CN(C1)C3c1ccc([N+](=O)[O-])o1)C2` (stereo not drawn) the Potency was 1.3 µM (active). For `O=[N+]([O-])c1cc(S(=O)(=O)N2CCCC2)ccc1N/N=C/c1ccncc1`, the Potency was 2.31 µM (active). In the case of `Cc1ccc(C2=NCCn3c2c2ccc([N+](=O)[O-])cc2[n+]3[O-])cc1`, the Potency is reported as 1.3 µM (active). With `O=C(Cc1csc(Nc2nc(=S)[nH]c3ccccc23)n1)NCCCN1CCN(c2ccccc2F)CC1` the Potency was 14.5 µM (active). With `COc1ccc(NC(=O)C(c2ccc(Cl)cc2)C(C)C)cn1` (stereo not drawn) the “activity change, negative = killing” value was -25.3% (inactive). In the case of `CCOC(=O)C1=C(C)N=c2s/c(=C\c3ccc(O)c([N+](=O)[O-])c3)c(=O)n2C1c1ccccc1OC` (stereo not drawn), the Potency is reported as 2.05 µM (active). For `O=C(O)c1cc2ccccc2c(N=Nc2cccnc2)c1O`, the Potency was 2.05 µM (active). In the case of `CC(=O)OCc1c(COC(C)=O)[n+](=O)c2ccccc2n1[O-]`, the Potency is reported as 5.79 µM (active). For `Cc1cc(C)nc(N/N=C/c2ccc([N+](=O)[O-])o2)n1`, the Potency was 1.3 µM (active). With `Cc1cc(N)ccc1N=Nc1c(C)n(C)n(-c2ccccc2)c1=O` the Potency was 0.729 µM (active). For `Cn1nc(-c2ccc(F)cc2)nc2c(=O)n(C)c(=O)nc1-2`, the Potency was 0.103 µM (active). With `Cc1cc([N+](=O)[O-])nn1Cc1noc(C(=O)NCc2ccc3c(c2)OCO3)n1` the “activity change, negative = killing” value was -30.3% (inactive). For `COc1ccc(-c2nnc(NC(=O)c3ccc([N+](=O)[O-])o3)o2)c(OC)c1`, the Potency was 2.05 µM (active). For `O=C(c1cc(Cl)ccc1Cl)N1CCN(Cc2ccccc2)CC1`, the “activity change, negative = killing” value was 13.9% (inactive). For `Cn1nc(-c2cccnc2)nc2c(=O)n(C)c(=O)nc1-2`, the Potency was 4.1 µM (active). With `Cc1ccc(CSc2nnc(Cn3c(=O)sc4ccccc43)n2C)cc1` the “activity change, negative = killing” value was -21.4% (inactive). For `COc1cc(C(=S)N2CCOCC2)ccc1OC(=O)/C=C/c1ccco1`, the “activity change, negative = killing” value was 7.28% (inactive). With `Cc1ccc(OCC(=O)Nc2ccc(C)c(F)c2)c([N+](=O)[O-])n1` the Potency was 5.79 µM (active). In the case of `COc1cc2nc(N3CCCN(C)CC3)nc(NC3CCCCC3)c2cc1OC`, the Potency is reported as 0.65 µM (active). With `O=C(Nc1nc2c(F)cccc2s1)c1ccc([N+](=O)[O-])o1` the Potency was 1.03 µM (active). In the case of `O=C(CN(C1CCCCC1)S(=O)(=O)c1ccc(F)cc1)NCC1CCCO1` (stereo not drawn), the Potency is reported as 1.63 µM (active). In the case of `O=C(/C=C/c1ccc2c(c1)OCO2)Nc1cccnc1`, the Potency is reported as 4.6 µM (active). For `Cc1cc(=O)oc2cc(O)c(N=Nc3ccccc3)cc12`, the Potency was 1.03 µM (active). For `COc1ccc(C(=S)NC2CCCCC2)cc1`, the Potency was 1.03 µM (active).
